The values that follow come from PubChem BioAssay.

SMILES strings stand for the structures. Activity calls are given as the source filed them.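 Rule for the calls, unless noted: active = compounds that lower viability of the colon cancer cells in the luminescence readout, with no numeric limit stated; inactive = the rest.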

Test [1] is described as follows: Wnt pathway potentiators raising nuclear beta-catenin – imaging, WNT3A-conditioned medium, mouse C2C12, NPC library, primary screen (AID 1117326; in the data active = nuclear beta-catenin stimulation mostly above about 4.2%, no sharp cut-off; inactive = mostly below about 10%; note: reference of the scale not given here). The conditions noted are these: stronger effect = higher value.
A short description of test [2]: stimulators of insulin release from INS-1E, primary screen, cell-based, 5 mM glucose, NPC library (AID 1117329;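 active = compound raises insulin release from rat beta cells at 5 mM glucose, no numeric limit stated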; note: reference of the scale not given here). The conditions noted are these: rat INS-1E insulin secretion, at 10 µM, stronger effect = higher value.
A short description of test [3]: growth inhibition of GSK3B-pretreated HCT116 cells – cell-based, CellTiter-Glo, 0.2 to 20 µM (AID 1117336;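 active = compounds lowering colon cancer cell viability after pretreatment blocking the GSK3B kinase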). The note with it: HCT116 viability after GSK3B inhibitor, at 20 µM, stronger effect = higher value. A general note: In ATP-based viability assays light output follows the ATP content of the culture.
The nature of test [4]: inhibition of endothelial tube formation, primary screen, imaging, VEGF stimulated, CD31 staining, tube area, NPC library (AID 1117340;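 active = compound that reduces growth-factor-driven endothelial tube area in a mixed cell culture, no cutoff stated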). The conditions noted are these: VEGF-stimulated ADSC/ECFC co-culture, at 10 µM, stronger effect = higher value.
Test [5] can be described thus: GLP1 release stimulators, primary, NCI-H716, NPC library (AID 1117341;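 active = compound raises GLP1 secretion from the human gut endocrine cells, with no numeric limit stated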; note: reference of the scale not given here). The conditions noted are these: NCI-H716 cells, at 10 µM, stronger effect = higher value.
The nature of test [6]: HCT116 colon cancer cell growth inhibition, primary screen, CellTiter-Glo luminescence, NPC library (AID 1117342;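 active = compounds that lower survival of HCT116 colon cancer cells in the luminescence readout, no numeric limit stated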). The note with it: at 20 µM (top of the series).
Test [7] is described as follows: reduced SW480 viability measured with CellTiter-Glo, NPC library, primary (AID 1117343). The note with it: CellTiter-Glo luminescence; at 20 µM (top of the series).
Test [8] in a line: NPC library primary testing for decreased DLD-1 cell viability via CellTiter-Glo (AID 1117346;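 active = compounds that lower survival of DLD-1 colon cancer cells in the luminescence readout, no cutoff given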). The note with it: DLD-1 viability, CellTiter-Glo luminescence; at 20 µM (top of the series).

In the case of `Cc1ccc2c(n1)Oc1ccc(C(C)C(=O)OCC(=O)N(C)C)cc1C2` (stereo not given), the nuclear beta-catenin stimulation was 0.6% (inactive) in test [1] (at 10 µM) and -2.8% in test [1] (stimulation, at 2 µM). Also, the insulin secretion stimulation in test [2] is 1.8% (inactive). Besides, in test [3], the viability decrease is 28.6% (inactive). Besides, in test [4], the tube area decrease was -10% (inactive). Besides, in test [5], the GLP1 secretion stimulation was 3.6% (inactive). The inhibition of viability in test [6] is 20.4% (inactive). Moreover, the viability decrease (inhibition) in test [7] was -3.8% (inactive); in test [8] it was -1.1% (inactive).

For `c1ccc(-n2cnnn2)cc1`, the nuclear beta-catenin stimulation in test [1] (at 10 µM) was 0.3% (inactive); in test [1] (stimulation, at 2 µM) it was 0.9%. Besides, in test [2], the insulin secretion stimulation is 1.9% (inactive). In addition, in test [3], the viability decrease is -7.2% (inactive). In test [4], the tube area decrease was 23.2% (inactive). The GLP1 secretion stimulation in test [5] is -5% (inactive). In addition, the inhibition of viability in test [6] was 1.7% (inactive). Moreover, the viability decrease (inhibition) was 10.4% (inactive) in test [7] and 1.4% (inactive) in test [8].

Regarding `Nc1ccc([N+](=O)[O-])c(C(F)(F)F)c1`, the nuclear beta-catenin stimulation in test [1] (at 10 µM) is 0.5% (inactive); in test [1] (stimulation, at 2 µM), -1%. The insulin secretion stimulation in test [2] was 0.2% (inactive). Also, the viability decrease in test [3] is 13.2% (inactive). The tube area decrease in test [4] is 1.1% (inactive). Further, the GLP1 secretion stimulation in test [5] is -0.8% (inactive). In test [6], the inhibition of viability is 26.5% (inactive). Moreover, the viability decrease (inhibition) in test [7] is -16.7% (inactive); in test [8], 18.5% (inactive).

Take `O=C(CN1CCNCC1)NC1CCCCC1`: the nuclear beta-catenin stimulation is -0.7% (inactive) in test [1] (at 10 µM) and 0.3% in test [1] (stimulation, at 2 µM). Besides, the insulin secretion stimulation in test [2] was 5% (inactive). Further, in test [3], the viability decrease is -3.9% (inactive). The tube area decrease in test [4] is 13.7% (inactive). Besides, in test [5], the GLP1 secretion stimulation was 1% (inactive). Moreover, the inhibition of viability in test [6] is 7.2% (inactive). Further, the viability decrease (inhibition) in test [7] is 16.3% (inactive); in test [8], 4.5% (active).

For the compound `CC(=O)Nc1ccc(OC(=O)c2ccccc2OC(C)=O)cc1`, the nuclear beta-catenin stimulation in test [1] (at 10 µM) is 0.6% (inactive); in test [1] (stimulation, at 2 µM), 14%. Also, in test [2], the insulin secretion stimulation was 4.1% (inactive). Further, the viability decrease in test [3] was 0.8% (inactive). In test [4], the tube area decrease is -15.2% (inactive). In addition, in test [5], the GLP1 secretion stimulation was -1.2% (inactive). Moreover, the inhibition of viability in test [6] is -5.8% (inactive). Further, the viability decrease (inhibition) in test [7] is -3% (inactive); in test [8], -10.1% (inactive).

Take `OCC=Cc1ccccc1`: the nuclear beta-catenin stimulation in test [1] (at 10 µM) is -2.6% (inactive); in test [1] (stimulation, at 2 µM) it was -1%. In test [2], the insulin secretion stimulation is 9.1% (inactive). The viability decrease in test [3] is -8.2% (inactive). In addition, in test [4], the tube area decrease is 0.4% (inactive). Moreover, the GLP1 secretion stimulation in test [5] was -1.9% (inactive). For the same compound, in test [6], the inhibition of viability was -0.4% (inactive). The viability decrease (inhibition) is -0.8% (inactive) in test [7] and -7.9% (inactive) in test [8].

Regarding `CCCCCCCCCCCCCCCCCC(=O)OCC(O)CO` (stereo not given), the nuclear beta-catenin stimulation in test [1] (at 10 µM) was -0.4% (inactive); in test [1] (stimulation, at 2 µM), 1.7%. In addition, in test [2], the insulin secretion stimulation was 2.1% (inactive). Also, the viability decrease in test [3] is 1% (inactive). For the same compound, the tube area decrease in test [4] is -4.1% (inactive). Moreover, the GLP1 secretion stimulation in test [5] is -0.3% (inactive). Besides, the inhibition of viability in test [6] is 2.77% (inactive). Besides, the viability decrease (inhibition) in test [7] is -13.8% (inactive); in test [8], -7.2% (inactive).

On to `CC(=O)SC[C@@H](Cc1ccccc1)C(=O)NCC(=O)OCc1ccccc1`, for which the nuclear beta-catenin stimulation in test [1] (at 10 µM) was -0.9% (inactive); in test [1] (stimulation, at 2 µM), 0.5%. For the same compound, the insulin secretion stimulation in test [2] is -1.4% (inactive). The viability decrease in test [3] was -9.8% (inactive). The tube area decrease in test [4] is 18.9% (inactive). Also, the GLP1 secretion stimulation in test [5] was -4.5% (inactive). Besides, the inhibition of viability in test [6] was -2% (inactive). In addition, the viability decrease (inhibition) in test [7] is -6.1% (active); in test [8] it was -5.9% (inactive).

For the compound `O=C(O)C(Cc1cc(I)c(O)c(I)c1)c1ccccc1` (stereo not given), the nuclear beta-catenin stimulation was 1.5% (inactive) in test [1] (at 10 µM) and 0.8% in test [1] (stimulation, at 2 µM). In addition, in test [2], the insulin secretion stimulation is -0.6% (inactive). Further, the viability decrease in test [3] is 36.8% (inactive). Moreover, the tube area decrease in test [4] is -29.6% (inactive). Also, in test [5], the GLP1 secretion stimulation was -0.7% (inactive). For the same compound, the inhibition of viability in test [6] was 40.4% (inactive). Besides, the viability decrease (inhibition) was 50.4% (active) in test [7] and 14.4% (inactive) in test [8].

Turning to `C=C1C(=C/C=C2\CCC[C@]3(C)[C@@H]([C@H](C)/C=C/[C@@H](O)C4CC4)CC[C@@H]23)C[C@@H](O)C[C@@H]1O`, the nuclear beta-catenin stimulation in test [1] (at 10 µM) is 2.6% (inactive); in test [1] (stimulation, at 2 µM) it was 4.1%. In test [2], the insulin secretion stimulation is 4.15% (inactive). For the same compound, the viability decrease in test [3] is 103% (active). Moreover, the tube area decrease in test [4] was 19.7% (inactive). For the same compound, the GLP1 secretion stimulation in test [5] was 3.9% (inactive). For the same compound, in test [6], the inhibition of viability was 82% (active). In addition, the figures for the viability decrease (inhibition) in test [7] and in test [8] were 111% (active) and 92.9% (active), respectively.

With `Cc1cc(NS(=O)(=O)c2ccc(N)cc2)nc(C)n1`, the nuclear beta-catenin stimulation in test [1] (at 10 µM) was 0.1% (inactive); in test [1] (stimulation, at 2 µM), 0.7%. Moreover, in test [2], the insulin secretion stimulation was -1.1% (inactive). In addition, the viability decrease in test [3] is 0.6% (inactive). Besides, the tube area decrease in test [4] is -1.9% (inactive). Further, the GLP1 secretion stimulation in test [5] is -0.1% (inactive). Besides, the inhibition of viability in test [6] is -10.6% (inactive). In addition, the results for the viability decrease (inhibition) in test [7] and in test [8] were 55% (active) and 29.8% (inactive), respectively.

With `CC(C)NCCCC1(C(N)=O)c2ccccc2-c2ccccc21`, the nuclear beta-catenin stimulation is 3.9% (inactive) in test [1] (at 10 µM) and 0.2% in test [1] (stimulation, at 2 µM). For the same compound, the insulin secretion stimulation in test [2] is 0.2% (inactive). The viability decrease in test [3] was -48.2% (inactive). Also, the tube area decrease in test [4] is 24.7% (inactive). In addition, the GLP1 secretion stimulation in test [5] is -2.8% (inactive). Further, the inhibition of viability in test [6] is -11.9% (inactive). For the same compound, the viability decrease (inhibition) is 1.7% (inactive) in test [7] and -17% (inactive) in test [8].

Take `N[C@H](C(=O)O)[C@@H](O)c1ccc(O)c(O)c1`: the nuclear beta-catenin stimulation is 0.1% (inactive) in test [1] (at 10 µM) and 0% in test [1] (stimulation, at 2 µM). Also, the insulin secretion stimulation in test [2] was 11.2% (inactive). The viability decrease in test [3] is 31.7% (inactive). Besides, the tube area decrease in test [4] is 1.4% (inactive). Moreover, the GLP1 secretion stimulation in test [5] was -4.8% (inactive). In addition, the inhibition of viability in test [6] was 6.7% (inactive). In addition, the viability decrease (inhibition) in test [7] is 21.5% (inactive); in test [8] it was 2.8% (inactive).

As for `COC(=O)c1ccc(NC(C)=O)cc1OC`, the nuclear beta-catenin stimulation in test [1] (at 10 µM) was -0.5% (inactive); in test [1] (stimulation, at 2 µM) it was -1.4%. Moreover, in test [2], the insulin secretion stimulation was -1.4% (inactive). In addition, the viability decrease in test [3] was 13.4% (inactive). Besides, in test [4], the tube area decrease was -3.1% (inactive). Also, in test [5], the GLP1 secretion stimulation was -1.8% (inactive). Also, the inhibition of viability in test [6] is 1.7% (inactive). For the same compound, the viability decrease (inhibition) was -18.6% (inactive) in test [7] and -4.9% (inactive) in test [8].

For `CC(=O)O[C@@H]1CC2C3CCc4cc(OC(=O)c5ccccc5)ccc4C3CCC2(C)[C@H]1OC(C)=O` (stereo not given in full), the nuclear beta-catenin stimulation in test [1] (at 10 µM) was 0.7% (inactive); in test [1] (stimulation, at 2 µM), 1.1%. Also, the insulin secretion stimulation in test [2] is 0.5% (inactive). Also, in test [3], the viability decrease is -39.7% (inactive). Also, in test [4], the tube area decrease was 27.8% (inactive). Further, the GLP1 secretion stimulation in test [5] was 2.1% (inactive). Besides, the inhibition of viability in test [6] is 0.9% (inactive). Besides, the results for the viability decrease (inhibition) in test [7] and in test [8] were 47% (inactive) and -13.5% (inactive), respectively.
